# Measurements as given in the supplement of paper PMC11732987, “Enantioselective OTUD7B fragment discovery through chemoproteomics screening and high-throughput optimisation” (Communications Chemistry, 2025).
# Unmarked numbers belong to inactive results.
# Compound: ClCC(=O)N1CCC(CC#N)C1
# Test: log2 ratio of Biotin-Ahx-Ub-VS probe labelling (compound/DMSO); higher = less target engagement, active = hit call of the paper (q ≤ 0.05, log2 ratio ≤ -1)
# Conditions: compound concentration: 50uM; treatment time: 3 h
# Procedure: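 Round 2 competitive ABPP in HEK293T lysate. Purified HTC-D2B compounds were tested at 50 and 200 µM for 3 h, followed by Biotin-Ahx-Ub-VS enrichment and diaPASEF LC-MS/MS. Values are the average log2 ratio (compound/DMSO) from an unpaired t-test (n=3 treated, n=26 DMSO).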
# UniProt Q86UV5, sequence (Q86UV5 whole entry): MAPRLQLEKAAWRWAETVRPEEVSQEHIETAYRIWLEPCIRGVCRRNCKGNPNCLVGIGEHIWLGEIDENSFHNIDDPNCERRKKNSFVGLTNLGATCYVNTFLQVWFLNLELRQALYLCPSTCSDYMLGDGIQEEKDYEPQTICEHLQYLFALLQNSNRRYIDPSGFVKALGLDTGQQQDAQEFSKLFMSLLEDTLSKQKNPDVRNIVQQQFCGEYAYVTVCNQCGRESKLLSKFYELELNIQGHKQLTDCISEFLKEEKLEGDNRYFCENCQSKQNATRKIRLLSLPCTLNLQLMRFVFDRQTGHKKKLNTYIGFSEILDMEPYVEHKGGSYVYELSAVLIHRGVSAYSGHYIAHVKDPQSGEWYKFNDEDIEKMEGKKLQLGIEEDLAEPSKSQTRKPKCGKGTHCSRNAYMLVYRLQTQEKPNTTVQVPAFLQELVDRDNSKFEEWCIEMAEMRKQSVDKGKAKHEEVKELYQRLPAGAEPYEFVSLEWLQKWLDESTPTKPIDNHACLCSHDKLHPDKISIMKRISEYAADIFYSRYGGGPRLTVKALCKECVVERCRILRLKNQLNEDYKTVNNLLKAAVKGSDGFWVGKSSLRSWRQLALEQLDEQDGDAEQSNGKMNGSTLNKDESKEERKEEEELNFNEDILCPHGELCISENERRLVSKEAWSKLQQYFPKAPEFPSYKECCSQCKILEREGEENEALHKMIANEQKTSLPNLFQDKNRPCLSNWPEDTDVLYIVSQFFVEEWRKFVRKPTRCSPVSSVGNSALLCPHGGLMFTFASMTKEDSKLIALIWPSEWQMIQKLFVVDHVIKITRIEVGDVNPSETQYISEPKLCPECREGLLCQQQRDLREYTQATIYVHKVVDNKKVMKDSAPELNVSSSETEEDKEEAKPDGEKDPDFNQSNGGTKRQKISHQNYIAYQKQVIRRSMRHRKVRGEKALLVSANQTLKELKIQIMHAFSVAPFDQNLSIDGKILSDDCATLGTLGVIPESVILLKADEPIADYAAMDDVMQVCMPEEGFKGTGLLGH
# UniProt Q96FW1, sequence (Q96FW1 whole entry): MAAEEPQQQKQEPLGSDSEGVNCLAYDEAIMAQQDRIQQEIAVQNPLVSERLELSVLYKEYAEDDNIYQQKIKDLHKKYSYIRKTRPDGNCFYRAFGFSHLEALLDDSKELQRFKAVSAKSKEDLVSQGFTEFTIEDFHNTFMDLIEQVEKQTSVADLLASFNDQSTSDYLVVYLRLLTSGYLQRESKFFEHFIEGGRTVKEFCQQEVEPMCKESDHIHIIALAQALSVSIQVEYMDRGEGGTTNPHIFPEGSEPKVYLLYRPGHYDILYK
# UniProt Q9NUU6, sequence (Q9NUU6 whole entry): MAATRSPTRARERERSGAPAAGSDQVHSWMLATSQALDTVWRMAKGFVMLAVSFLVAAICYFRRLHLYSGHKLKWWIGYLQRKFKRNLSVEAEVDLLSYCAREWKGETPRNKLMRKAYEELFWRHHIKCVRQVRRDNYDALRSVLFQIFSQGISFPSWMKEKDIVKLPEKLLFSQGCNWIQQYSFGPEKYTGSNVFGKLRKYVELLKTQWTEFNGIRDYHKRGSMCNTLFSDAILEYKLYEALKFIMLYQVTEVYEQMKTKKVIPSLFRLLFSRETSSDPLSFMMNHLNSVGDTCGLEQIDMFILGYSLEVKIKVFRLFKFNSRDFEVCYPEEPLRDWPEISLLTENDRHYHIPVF
# UniProt Q8N6M0, sequence (Q8N6M0 whole entry): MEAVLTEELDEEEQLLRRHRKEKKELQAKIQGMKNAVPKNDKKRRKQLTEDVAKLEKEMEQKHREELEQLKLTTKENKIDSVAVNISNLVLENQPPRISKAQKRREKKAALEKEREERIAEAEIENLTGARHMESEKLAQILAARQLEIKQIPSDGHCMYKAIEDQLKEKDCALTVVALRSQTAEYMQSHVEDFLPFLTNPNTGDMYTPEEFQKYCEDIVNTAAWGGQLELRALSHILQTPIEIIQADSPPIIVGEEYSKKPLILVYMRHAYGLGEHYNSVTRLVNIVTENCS
# UniProt Q96JH7, sequence (Q96JH7 whole entry): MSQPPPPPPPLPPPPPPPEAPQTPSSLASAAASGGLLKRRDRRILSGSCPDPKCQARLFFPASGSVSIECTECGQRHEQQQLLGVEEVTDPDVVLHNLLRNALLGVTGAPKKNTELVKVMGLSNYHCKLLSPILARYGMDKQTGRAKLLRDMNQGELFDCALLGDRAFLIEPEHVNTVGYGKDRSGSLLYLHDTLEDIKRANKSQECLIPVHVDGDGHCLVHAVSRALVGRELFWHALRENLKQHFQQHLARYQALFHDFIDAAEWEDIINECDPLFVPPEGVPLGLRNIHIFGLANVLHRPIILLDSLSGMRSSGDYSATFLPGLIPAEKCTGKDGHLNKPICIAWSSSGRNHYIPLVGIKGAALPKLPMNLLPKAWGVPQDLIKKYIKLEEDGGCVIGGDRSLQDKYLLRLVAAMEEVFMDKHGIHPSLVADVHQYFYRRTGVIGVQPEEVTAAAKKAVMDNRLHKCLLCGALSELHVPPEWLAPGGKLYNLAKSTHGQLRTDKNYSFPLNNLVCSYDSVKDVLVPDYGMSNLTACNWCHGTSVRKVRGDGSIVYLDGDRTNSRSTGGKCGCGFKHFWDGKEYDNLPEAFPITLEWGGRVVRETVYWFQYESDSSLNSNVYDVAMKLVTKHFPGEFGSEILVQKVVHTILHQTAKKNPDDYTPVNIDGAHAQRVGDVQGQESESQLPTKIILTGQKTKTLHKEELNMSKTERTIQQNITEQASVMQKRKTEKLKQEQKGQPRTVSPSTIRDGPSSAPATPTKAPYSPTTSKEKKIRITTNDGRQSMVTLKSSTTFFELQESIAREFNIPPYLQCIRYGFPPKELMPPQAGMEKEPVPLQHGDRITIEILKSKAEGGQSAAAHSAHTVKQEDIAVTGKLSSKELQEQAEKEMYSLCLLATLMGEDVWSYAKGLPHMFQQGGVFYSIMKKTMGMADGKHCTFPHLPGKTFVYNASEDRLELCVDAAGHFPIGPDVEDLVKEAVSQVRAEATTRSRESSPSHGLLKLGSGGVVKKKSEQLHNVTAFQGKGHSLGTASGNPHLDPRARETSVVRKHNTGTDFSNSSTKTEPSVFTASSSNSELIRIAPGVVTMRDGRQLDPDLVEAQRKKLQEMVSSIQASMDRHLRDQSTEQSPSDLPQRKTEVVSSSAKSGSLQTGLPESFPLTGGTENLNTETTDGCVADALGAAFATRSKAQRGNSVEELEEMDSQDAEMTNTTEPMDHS
# UniProt Q8NB14, sequence (Q8NB14 whole entry): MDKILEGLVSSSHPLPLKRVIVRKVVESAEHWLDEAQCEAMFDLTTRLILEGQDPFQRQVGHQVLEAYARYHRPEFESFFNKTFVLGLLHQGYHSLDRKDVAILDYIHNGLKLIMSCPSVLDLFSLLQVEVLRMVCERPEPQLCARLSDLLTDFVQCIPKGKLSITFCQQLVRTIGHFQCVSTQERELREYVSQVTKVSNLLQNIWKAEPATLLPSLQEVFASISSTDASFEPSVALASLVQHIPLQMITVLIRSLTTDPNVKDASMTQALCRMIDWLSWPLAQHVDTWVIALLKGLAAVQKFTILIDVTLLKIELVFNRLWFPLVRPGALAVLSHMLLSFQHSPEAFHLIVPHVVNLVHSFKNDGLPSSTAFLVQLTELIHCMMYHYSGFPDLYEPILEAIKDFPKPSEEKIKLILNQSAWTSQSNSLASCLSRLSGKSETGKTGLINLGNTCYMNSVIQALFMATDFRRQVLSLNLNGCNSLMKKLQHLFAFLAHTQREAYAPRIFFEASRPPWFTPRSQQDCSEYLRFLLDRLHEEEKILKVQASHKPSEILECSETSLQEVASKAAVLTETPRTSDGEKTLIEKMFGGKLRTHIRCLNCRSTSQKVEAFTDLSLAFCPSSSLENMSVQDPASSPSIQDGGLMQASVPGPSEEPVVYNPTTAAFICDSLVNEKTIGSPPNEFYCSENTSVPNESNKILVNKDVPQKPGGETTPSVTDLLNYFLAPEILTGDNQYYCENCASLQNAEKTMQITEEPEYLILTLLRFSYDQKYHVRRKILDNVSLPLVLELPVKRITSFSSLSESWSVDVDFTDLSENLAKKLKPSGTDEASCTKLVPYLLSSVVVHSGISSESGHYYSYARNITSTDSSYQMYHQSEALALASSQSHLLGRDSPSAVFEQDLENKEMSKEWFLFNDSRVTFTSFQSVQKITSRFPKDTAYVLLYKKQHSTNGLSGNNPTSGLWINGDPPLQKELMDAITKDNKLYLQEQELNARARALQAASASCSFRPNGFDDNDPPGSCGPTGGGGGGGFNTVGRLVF
# UniProt O15372, sequence (O15372 whole entry): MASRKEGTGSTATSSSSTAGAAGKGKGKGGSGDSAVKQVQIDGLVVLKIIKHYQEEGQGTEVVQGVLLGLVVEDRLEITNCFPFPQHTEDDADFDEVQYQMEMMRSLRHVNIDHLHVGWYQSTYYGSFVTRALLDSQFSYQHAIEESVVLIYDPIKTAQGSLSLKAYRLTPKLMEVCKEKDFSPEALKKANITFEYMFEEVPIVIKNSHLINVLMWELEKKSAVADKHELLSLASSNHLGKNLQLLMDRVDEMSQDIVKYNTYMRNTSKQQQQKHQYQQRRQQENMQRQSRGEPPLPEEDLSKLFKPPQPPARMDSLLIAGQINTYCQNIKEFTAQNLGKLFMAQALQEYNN
row,Target,log2 ratio of Biotin-Ahx-Ub-VS probe labelling
1,USP48 (UniProt Q86UV5),-0.0601
2,UniProt Q9P2H5,-0.115
3,USP38 (UniProt Q8NB14),0.00826
4,OTUB1 (UniProt Q96FW1),-0.024
5,VCPIP1 (UniProt Q96JH7),-0.405
6,MINDY4 (UniProt Q4G0A6),0.173
7,OTUD6B (UniProt Q8N6M0),-0.197
8,EIF3H (UniProt O15372),0.0416
9,FAM105A (UniProt Q9NUU6),-0.103

# Same assay, conditions: compound concentration: 200uM; treatment time: 3 h
row,Target,log2 ratio of Biotin-Ahx-Ub-VS probe labelling
1,USP48 (UniProt Q86UV5),-0.185
2,UniProt Q9P2H5,0.00502
3,USP38 (UniProt Q8NB14),-0.302
4,OTUB1 (UniProt Q96FW1),-0.102
5,VCPIP1 (UniProt Q96JH7),-0.311
6,MINDY4 (UniProt Q4G0A6),-0.0819
7,OTUD6B (UniProt Q8N6M0),-0.265
8,EIF3H (UniProt O15372),0.0793
9,FAM105A (UniProt Q9NUU6),0.0672
